# The whole screen tested about 66,000 compounds, of which about 960 (1.5%) showed an effect of 50% or more. Many of the other results were omitted from the sample, so strong results are more common in it than they were.
# Test system: Trypanosoma brucei
# Assay: Trypanosoma brucei 72 hour study
# Format: functional, organism-based
# Parameters: scale not given: in the data most compounds retested in dose-response had high values
compound,measurement,setting,value
Cc1cc2n(n1)CC(CNCc1ccc(OCC3CC3)nc1)CN2 (centres undefined),Percent Effect,"30.3 µM, […]",69.29%
same,Percent Effect,"10 mM, 10 mM as filed; unlikely as a test dose",-5.536%
c1ccc(Oc2ccc(CNCC3CNc4ccnn4C3)cn2)cc1 (centres undefined),Percent Effect,"30.3 µM, […]",59.34%
same,Percent Effect,"10 mM, 10 mM as filed; unlikely as a test dose",-30.66%
COc1ccc(CNCC2CNc3cc(C)nn3C2)cn1 (centres undefined),Percent Effect,"30.3 µM, […]",11.94%
Cc1ccc(CNCC2CNc3cc(C)nn3C2)cn1 (centres undefined),Percent Effect,"30.3 µM, […]",-20.04%
Fc1cccc(Oc2ccc(CNCC3CNc4ccnn4C3)cn2)c1 (centres undefined),Percent Effect,"30 µM, 30.03 µM",11.44%
Cc1cc2n(n1)CC(CNCc1ccc(Oc3ccccc3)nc1)CN2 (centres undefined),Percent Effect,"30.3 µM, […]",53.59%
c1cc2n(n1)CC(CNCc1ccc(OC3CCCC3)nc1)CN2 (centres undefined),Percent Effect,"30.3 µM, […]",80.85%
same,Percent Effect,"10 mM, 10 mM as filed; unlikely as a test dose",9.3%
Cc1cc2n(n1)CC(CNCc1ccc(-n3cccn3)nc1)CN2 (centres undefined),Percent Effect,"30 µM, 30.03 µM",-7.458%
c1cc(CNCC2CNc3ccnn3C2)cc(OC2CCCC2)n1 (centres undefined),Percent Effect,"30.3 µM, […]",16.86%
c1cc2n(n1)CC(CNCc1ccc(OC3CCCCC3)nc1)CN2 (centres undefined),Percent Effect,"30 µM, 30.03 µM",28.54%
COCCOc1ccc(CNCC2CNc3cc(C)nn3C2)cn1 (centres undefined),Percent Effect,"30.3 µM, […]",6.502%
O=C(Nc1cccn(Cc2ccc(F)cc2)c1=O)c1csnn1,Percent Effect,"30 µM, 30.03 µM",-24.79%
CN(C(=O)Cc1ccccc1Cl)C1CCN(c2ccccn2)CC1,Percent Effect,10 µM,-27.72%
same,Percent Effect,"30.3 µM, […]",20.76%
Cn1cc(C(O)CNC(=O)c2ccc(F)cc2Cl)cn1 (centres undefined),Percent Effect,"30 µM, 30.03 µM",3.538%
CCN1Cc2nc(OC)c(CNC(=O)CCC3CCCC3)cc2C1=O,Percent Effect,"30 µM, 30.03 µM",-13.67%
O=C(C1CC=CC1)N1C[C@@H](OCc2cccnc2)[C@H]2OCCC[C@H]21.O=C(O)C(F)(F)F,Percent Effect,"30 µM, 30.03 µM",39.05%
CCc1nccn1-c1cncc(C2CCCN2)n1.Cl (centres undefined),Percent Effect,"30.3 µM, […]",-8.115%
N#Cc1cccc(CN2Cc3nccn3CC(CN3CCCC3)C2)c1.O=C(O)C(F)(F)F.O=C(O)C(F)(F)F (centres undefined),Percent Effect,"30 µM, 30.03 µM",-41.66%
Cc1cc(N2CCC(CC(N)=O)CC2)nc(-c2ccncc2)n1,Percent Effect,"30.3 µM, […]",0.7336%
CC(=O)NCC1CCN(c2cc(C)nc(-c3ccncc3)n2)CC1,Percent Effect,10 µM,-42.73%
Cc1cc(N2CCC(Cc3ccccc3)CC2)nc(-c2ccncc2)n1,Percent Effect,"30.3 µM, […]",99.65%
Cc1ccc(C(=O)N2CCC3(CC2)CC(N2CCCC2)C3)cc1.O=C(O)C(F)(F)F,Percent Effect,"30.3 µM, […]",-4.803%
Cc1ccc(N2CCC3(CN(Cc4cccs4)CCC3(F)F)C2)nn1.O=C(O)C(F)(F)F (centres undefined),Percent Effect,"30.3 µM, […]",-34.83%
Cc1ccc(CN2CCn3c(C(=O)N(C)C)cnc3C2)cc1.O=C(O)C(F)(F)F,Percent Effect,"30.3 µM, […]",-165%
Cl.Cn1cc([C@@H]2CN(S(C)(=O)=O)C[C@H]2N)c2ccncc21,Percent Effect,"30.3 µM, […]",-16.68%
Cl.Cn1cc([C@@H]2CN(S(=O)(=O)c3ccccc3F)C[C@H]2N)c2ccncc21,Percent Effect,"30.3 µM, […]",53.59%
Cl.Cn1cc([C@@H]2CN(S(=O)(=O)c3cccnc3)C[C@H]2N)c2ccncc21,Percent Effect,"30.3 µM, […]",-9.979%
CC(C)c1nn(C)cc1CNCc1cccnc1N(C)C.Cl,Percent Effect,"30 µM, 30.03 µM",-46.74%
CSc1nccc(N2CCCC(c3nccn3C(C)C)C2)n1 (centres undefined),Percent Effect,"30 µM, 30.03 µM",-62.98%
COc1cccc(N2CCN(CC(O)c3ccc(C)cc3)CC2)c1 (centres undefined),Percent Effect,"30 µM, 30.03 µM",17.53%
C1CCC(CNC2CCCN(Cc3noc(C4CC4)n3)C2)C1 (centres undefined),Percent Effect,"30.3 µM, […]",26.01%
CN(C)c1nc(N)nc(CN2CCCC2c2ccsc2)n1 (centres undefined),Percent Effect,"30 µM, 30.03 µM",-20.26%
CC(=O)N1CCN(Cc2ccco2)CC2(CC(=O)N(C)C2)C1.O=C(O)C(F)(F)F (centres undefined),Percent Effect,"30.3 µM, […]",-65.74%
Cc1ccc(CNC2CCCc3c2cnn3Cc2ccccc2)s1.Cl (centres undefined),Percent Effect,"30.3 µM, […]",15.28%
Cc1ccc(C(=O)N2CCCCC2CNC(N)=O)cc1F (centres undefined),Percent Effect,"30.3 µM, […]",53.34%
Cl.O=C(NCc1ccccc1)C1=NOC2(CCNC2)C1 (centres undefined),Percent Effect,"30 µM, 30.03 µM",2.25%
CCC[C@@H]1CN(Cc2cc(C#N)n(C)c2C)C[C@H]1NS(C)(=O)=O,Percent Effect,"30 µM, 30.03 µM",0.9985%
CCn1c(CN2CCCC(O)(c3ccc(F)cc3)CC2)cnc1SC.O=C(O)CC(O)(CC(=O)O)C(=O)O (centres undefined),Percent Effect,"30.3 µM, […]",-0.3019%
Cc1ccc(CN2CCN(C3CCCC3)CC2CCO)o1 (centres undefined),Percent Effect,"30 µM, 30.03 µM",-4.422%
O=C(Nc1ccncc1)N(CCO)Cc1ccsc1,Percent Effect,"30.3 µM, […]",7.021%
Cc1cc(CN2CCC(CNS(=O)(=O)c3ccc(Br)s3)CC2)c(C)o1,Percent Effect,"30.3 µM, […]",55.92%
COc1ccccc1CC1CCCN(CC(=O)NC2CC2)C1 (centres undefined),Percent Effect,"30.3 µM, […]",6.426%
O=C(Cc1ccccc1F)N1CCCCC1c1ccn2ccnc2n1 (centres undefined),Percent Effect,"30.3 µM, […]",-17.08%
Cc1ccccc1-c1cc(NC(=O)NC2CC2)n(CCO)n1,Percent Effect,"30.3 µM, […]",80.61%
COCCN1CCC2(CC1)CC(NC(=O)CC1CC1)c1ccccc1O2.O=C(O)C(F)(F)F (centres undefined),Percent Effect,"30.3 µM, […]",-15.57%

# — ChEMBL document CHEMBL3988442, “University of Dundee, Small-Polar-MMV Screening Library” (2021)
